Source: ChEMBL document CHEMBL3988442, “University of Dundee, Small-Polar-MMV Screening Library” (2021)
Out of some 68,000 compounds screened, about 25 (0.04%) showed an effect of 50% or more. The full list was thinned out, with strong results kept by preference.

These compounds were tested against T1, Methionyl-tRNA synthetase, putative (Leishmania donovani (strain BPK282A1)) (UniProt E9BF75) (assay: Leishmania donovani Methionine tRNA synthetase (LdMetRS):v6. Primary screen assay).
T1 sequence (whole entry): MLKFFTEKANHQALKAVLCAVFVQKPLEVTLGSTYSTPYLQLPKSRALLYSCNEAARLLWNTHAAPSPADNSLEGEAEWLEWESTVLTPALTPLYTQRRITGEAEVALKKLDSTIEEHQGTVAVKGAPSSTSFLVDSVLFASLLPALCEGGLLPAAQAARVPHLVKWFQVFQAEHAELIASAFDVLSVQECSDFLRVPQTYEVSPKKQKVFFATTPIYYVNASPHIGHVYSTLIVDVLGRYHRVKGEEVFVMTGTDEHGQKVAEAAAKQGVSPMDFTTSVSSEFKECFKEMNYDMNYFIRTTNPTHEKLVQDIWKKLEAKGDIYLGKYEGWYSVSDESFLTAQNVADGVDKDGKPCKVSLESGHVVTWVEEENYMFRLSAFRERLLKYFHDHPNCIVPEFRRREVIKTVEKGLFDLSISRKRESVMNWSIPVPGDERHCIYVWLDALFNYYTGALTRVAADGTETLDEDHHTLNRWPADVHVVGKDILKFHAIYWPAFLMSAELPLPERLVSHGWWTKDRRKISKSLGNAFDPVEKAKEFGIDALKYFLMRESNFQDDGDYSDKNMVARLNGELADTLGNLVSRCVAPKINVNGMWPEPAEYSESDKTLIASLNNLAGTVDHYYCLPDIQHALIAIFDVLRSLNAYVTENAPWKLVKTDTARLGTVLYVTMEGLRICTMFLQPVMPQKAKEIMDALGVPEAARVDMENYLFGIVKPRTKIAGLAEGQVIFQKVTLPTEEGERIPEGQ
Type: functional
Parameters: conc 80 nM, time 150 minutes

Q: How did the inhibition turn out when `O=C(C[C@@H]1COC[C@H]2CN(Cc3ccc(F)cc3)C[C@@H]12)N1CCCCO1` was run?
A: 12.9%

Q: How did the inhibition turn out when `Cc1nc(CN2C(=O)C[C@@H]3[C@@H]2CCN3S(=O)(=O)C2CC2)cs1` was run?
A: 11.7%

Q: `CN(C(=O)c1cccc(C(=O)NCC(F)(F)F)c1)c1ccccc1` was tested. Which inhibition did it give?
A: 3.94%

Q: `Cc1cnn(CCNCc2c(C)nn(Cc3ccccc3)c2C)c1` was tested. Which inhibition did it give?
A: 9.32%

Q: With `CN1CCCC[C@@H]2[C@H]1[C@@H](c1ccccc1)CCN2C(=O)c1ccncc1` as the compound, how does the inhibition read?
A: 12.5%

Q: For `NC1CCN(C2CCN(c3ccc(-c4ccco4)cc3)CC2)CC1`, which inhibition is on record?
A: 42.5%

Q: For `CCn1nc(C)c(CNCCn2cc(C)cn2)c1C`, which inhibition is on record?
A: -6.21%

Q: With `c1cc2c(cc1CN1CC[C@H]3[C@H]1CCN3CC1CC1)OCO2` as the compound, how does the inhibition read?
A: 5%

Q: Which inhibition does the source give for `CO[C@@H]1CC[C@H]2[C@H]1OCCN2S(=O)(=O)c1cn(C)cn1` here?
A: 7.3%

Q: `Cc1ccccc1C(=O)N1C[C@@H]2CCN(c3cccnc3)C[C@@H]2C1` was tested. Which inhibition did it give?
A: 10.5%

Q: For `Cc1oncc1C(=O)N1CC[C@H]2[C@@H]1CCC(=O)N2c1cccnc1`, which inhibition is on record?
A: 17.6%

Q: `Cc1nnc(NC(=O)NCc2ccc(N3CCNC(=O)C3)cc2)s1` was tested. Which inhibition did it give?
A: 9.92%

Q: With `CCOCC(=O)N1CC[C@H]2OCC[C@@]2(COc2ncccc2F)C1` as the compound, how does the inhibition read?
A: 6.53%

Q: `COc1cc(CN2CCN(CC3CC3)[C@@H]3CS(=O)(=O)C[C@@H]32)cc(OC)c1` was tested. Which inhibition did it give?
A: 7.26%

Q: Which inhibition does the source give for `COCCN1C[C@H]2CC[C@@H]1CN(C(=O)CCn1cc(Cl)cn1)C2` here?
A: 9.25%

Q: Which inhibition does the source give for `Cn1cc(CN2CCO[C@H]3C(Cn4cccn4)CC[C@@H]32)cn1` (some centres undefined) here?
A: 11.4%

Q: For `Cc1ccc(C(=O)N2C[C@@H](N3CCN(C)CC3)[C@H]3OCCC[C@H]32)cn1`, which inhibition is on record?
A: 14.1%

Q: `CCC(C)NC(=O)c1ccc(-c2ccco2)[nH]c1=O` (centres undefined) was tested. Which inhibition did it give?
A: 86.2%

Q: For `Cc1nonc1CC(=O)N1C[C@@H]2CC[C@H](C1)N(Cc1ccccc1)C2=O`, which inhibition is on record?
A: 6.88%

Q: How did the inhibition turn out when `O=C(C[C@@H]1COC[C@H]2CN(Cc3ccc(F)cc3)C[C@@H]12)N1CCCC1` was run?
A: 13%

Q: For `O=C(N1CCCC(n2cncn2)C1)C1(c2ccc(Cl)cc2)CCC1` (centres undefined), which inhibition is on record?
A: 15.4%

Q: With `Oc1ccc(N(CCc2ccccc2)CCn2cncn2)cc1` as the compound, how does the inhibition read?
A: 70%

Q: Which inhibition does the source give for `CCS(=O)(=O)N1C[C@H]2CCC[C@@]2(COc2ccccn2)C1` here?
A: 12.9%

Q: Which inhibition does the source give for `O=C([C@@H]1COC[C@H]2CN(C3CCCCC3)C[C@H]21)N1CCOCC1` here?
A: 14.6%

Q: With `CN(C)CCN1C[C@@H]2CN(S(=O)(=O)c3ccccc3)C[C@@H]2C1=O` as the compound, how does the inhibition read?
A: 17.1%

Q: How did the inhibition turn out when `Cc1cnn(CCNCc2c(C)nn(-c3ccccc3)c2C)c1` was run?
A: 121%

Q: Which inhibition does the source give for `CCN1C[C@H]2[C@@H](C1)N(S(=O)(=O)c1ccccc1F)CC[C@H]2OC` here?
A: 18.4%

Q: `CC(C)=CCN1C[C@@H]2CN(C(=O)c3cnccc3C)C[C@]2(C(=O)O)C1` was tested. Which inhibition did it give?
A: 8.52%

Q: How did the inhibition turn out when `Cc1ccc(-c2ncc(CNc3cnccc3CO)s2)cc1` was run?
A: 1.86%

Q: How did the inhibition turn out when `COc1ccc(CN2CCO[C@H]3[C@H](OCCN4CCCC4)CC[C@@H]32)cc1` was run?
A: 6.3%

Q: Which inhibition does the source give for `O=C(NCc1ccco1)[C@@]12CCO[C@@H]1CCN(Cc1ccccn1)C2` here?
A: 16.3%

Q: For `CCc1cc(CN2C[C@H]3CC[C@@H]2CN(C2Cc4ccccc4C2)C3)on1`, which inhibition is on record?
A: 18.8%

Q: Which inhibition does the source give for `CCS(=O)(=O)NC[C@]12COC[C@H]1CN(Cc1ccsc1)C2` here?
A: 7.3%

Q: Which inhibition does the source give for `N#Cc1cccc(CN2C[C@H](NC(=O)C3CC3)[C@H]3OCCC[C@H]32)c1` here?
A: 10.6%

Q: With `CCc1[nH]c2c(CNc3cncc(C(=O)N(C)C)n3)cc(C)cc2c1C` as the compound, how does the inhibition read?
A: 32.3%

Q: `Cc1cnccc1CN(C)C(=O)c1ccc(Cn2cnnn2)cc1` was tested. Which inhibition did it give?
A: 2.48%

Q: `Cc1cccnc1NC(=O)NCc1ccc(N2CCNC(=O)C2)cc1` was tested. Which inhibition did it give?
A: 50.6%

Q: How did the inhibition turn out when `COCCN1C(=O)CC[C@@H]2[C@H]1CCN2C(=O)C1CCOCC1` was run?
A: 7.27%

Q: `CCCN1CCN(Cc2cccc(OC)c2)[C@H]2CS(=O)(=O)C[C@H]21` was tested. Which inhibition did it give?
A: 12.4%

Q: Which inhibition does the source give for `O=C1OCCN1CC(=O)N1C[C@H]2CC[C@@H]1CN(C(=O)c1ccccc1)C2` here?
A: 10.6%

Q: With `O=C(CCNC(=O)c1ccccc1F)NCCNc1cccnc1` as the compound, how does the inhibition read?
A: 120%

Q: Which inhibition does the source give for `CCCN1C[C@H]2CC[C@@H]1CN(Cc1cccc(O)c1)C2` here?
A: 3.78%

Q: Which inhibition does the source give for `O=C1NC[C@]2(CC[C@@H](C(=O)N3CCC(O)CC3)CC2)Oc2ccccc21` here?
A: 17.4%

Q: How did the inhibition turn out when `CN(C)S(=O)(=O)N1CC[C@]2(O)CCN(Cc3cccc(F)c3)C[C@@H]2C1` was run?
A: 12.9%

Q: `c1csc(CN2C[C@@H](n3cccn3)[C@H]3OCCC[C@H]32)c1` was tested. Which inhibition did it give?
A: 10.1%

Q: Which inhibition does the source give for `Cc1ccccc1C(=O)NCc1ccc(N2CCNC(=O)C2)cc1` here?
A: 14.1%

Q: `O=C(NC1CC1)[C@H]1C[C@@H]2CCN(Cc3ccc4c(c3)OCO4)C[C@@H]2O1` was tested. Which inhibition did it give?
A: 1.31%

Q: How did the inhibition turn out when `CC(=O)N1CCN(c2ccc3ccc(C(=O)NC4CCCC4)cn23)CC1` was run?
A: 52.9%

Q: For `Cc1cc(C)n(-c2nc(NCCCO)c3c4c(sc3n2)CCCC4)n1`, which inhibition is on record?
A: 59.5%

Q: `Cc1ocnc1C(=O)N1CCN(Cc2ccccc2)[C@@H]2CS(=O)(=O)C[C@@H]21` was tested. Which inhibition did it give?
A: 11.8%

Q: With `COc1cccc(-c2noc3c2CN(c2ncnc4c2CCC4)CC3)c1` as the compound, how does the inhibition read?
A: 52.3%

Q: Which inhibition does the source give for `NCC1CCN(C2CCN(c3ccc(-c4ccco4)cc3)CC2)C1` (centres undefined) here?
A: 52.7%

Q: Which inhibition does the source give for `CC(CN1CCCC1=O)NC(=O)c1ccc(-c2ccco2)[nH]c1=O` (centres undefined) here?
A: 16.8%

Q: Which inhibition does the source give for `C=C1C(C)(C)[C@H]2CC[C@]1(C(=O)N1CCC(Cn3cc(CO)nn3)CC1)C2` here?
A: 11.7%

Q: Which inhibition does the source give for `O=C(NC1CC1)[C@@H]1CCO[C@@H]2CCN(CC3CCC3)C[C@H]21` here?
A: 16.2%

Q: Which inhibition does the source give for `Cc1ccc(CN2CCC[C@]3(C(=O)O)CN(c4ncccn4)C[C@@H]3C2)o1` here?
A: 14.6%

Q: `Cc1noc([C@@]23CCO[C@@H]2CCN(C(=O)c2cc(C)c(C)s2)C3)n1` was tested. Which inhibition did it give?
A: 8.14%

Q: For `CC(C)c1nc(N2CCC(N3CCCC(O)C3)CC2)c2cnn(C)c2n1` (centres undefined), which inhibition is on record?
A: 14.7%

Q: `CC(C)CCNc1nnc(C(C)C)s1` was tested. Which inhibition did it give?
A: 80.1%

Q: For `CO[C@H]1C[C@@H]2CN(C(=O)c3cc4ccc(F)cc4[nH]3)C[C@@H]2C1`, which inhibition is on record?
A: 13.3%

Q: How did the inhibition turn out when `O=C(c1ccsc1)N1C[C@H](N2CCOCC2)[C@@H]2OCCC[C@@H]21` was run?
A: 13.9%

Q: Which inhibition does the source give for `CCN1Cc2nc(OC)c(CNC(=O)C3CCS(=O)(=O)CC3)cc2C1=O` here?
A: -0.86%

Q: Which inhibition does the source give for `CCCOc1cc(C)c2c(c1C)C[C@H]([C@H](C)C(=O)O)CC2` here?
A: 2.26%

Q: `Cn1cc(C(=O)N[C@@H]2CN(Cc3cccs3)[C@@H]3CCCO[C@@H]32)cn1` was tested. Which inhibition did it give?
A: 16.3%

Q: Which inhibition does the source give for `CNc1cc(-c2ccc(COCCN)cc2)c2cc[nH]c2n1` here?
A: 33.4%

Q: How did the inhibition turn out when `O=S(=O)(C1CC1)N1C[C@@H]2CN(Cc3ccoc3)CCO[C@@H]2C1` was run?
A: 8.7%

Q: How did the inhibition turn out when `Cn1ccnc1CN1C[C@H]2CN(S(C)(=O)=O)CCN2C1=O` was run?
A: 12%

Q: For `O=S(=O)(NCCSc1nncn1C1CC1)c1ccccc1`, which inhibition is on record?
A: 3.73%

Q: With `Cc1noc(C)c1CN1CC[C@H]2OCC[C@@H](C(=O)NCC3CC3)[C@H]2C1` as the compound, how does the inhibition read?
A: 14.8%
